# Laboratory results from PubChem BioAssay (Tox21).
# Records with an inconclusive call do not appear. A call without a number means that no potency is given here. Unmarked numbers belong to inactive results. Calls of active or inactive are those of the source. Calls come from the whole dose curve; as a rule, active = well fitted inhibition curve with a large enough effect in the repeat runs; inconclusive = weak or mixed curves; inactive = no such curve, though single readings can be large or run the other way.
# Target: Estrogen receptor (Homo sapiens) (UniProt P03372)
# Sequence (P03372 whole entry, looked up): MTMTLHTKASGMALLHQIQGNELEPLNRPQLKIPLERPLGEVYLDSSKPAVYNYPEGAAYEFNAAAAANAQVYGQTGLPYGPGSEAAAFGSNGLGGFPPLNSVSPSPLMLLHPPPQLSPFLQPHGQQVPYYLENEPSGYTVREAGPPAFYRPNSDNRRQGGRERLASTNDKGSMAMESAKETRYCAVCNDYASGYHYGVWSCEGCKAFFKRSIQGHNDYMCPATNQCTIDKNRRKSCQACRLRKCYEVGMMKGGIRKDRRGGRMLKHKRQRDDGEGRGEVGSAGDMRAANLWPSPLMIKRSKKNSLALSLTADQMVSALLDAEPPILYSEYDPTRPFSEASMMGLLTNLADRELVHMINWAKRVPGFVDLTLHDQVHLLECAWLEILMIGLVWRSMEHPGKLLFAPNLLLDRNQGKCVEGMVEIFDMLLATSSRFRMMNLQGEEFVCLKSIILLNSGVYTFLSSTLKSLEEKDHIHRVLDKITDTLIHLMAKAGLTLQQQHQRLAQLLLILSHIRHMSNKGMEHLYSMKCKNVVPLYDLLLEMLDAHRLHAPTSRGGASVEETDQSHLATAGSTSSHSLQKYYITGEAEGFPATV
# Experiment: qHTS assay to identify small molecule antagonists of the estrogen receptor alpha (ER-alpha) signaling pathway using the BG1 cell line in the presence of 0.1 nM 17-beta-estradiol (AID 1259244); note: nearly all actives have a fitted effect of over 50% in size
# Conditions: VM7Luc4E2 (BG1) ERE-luciferase, antagonist mode, 0.1 nM E2, 22 h; series mostly up to 92.4 µM
# Text: National Center for Advancing Translational Sciences [NCATS]
# NIH Chemical Genomics Center [NCGC]
# U.S. Environmental Protection Agency [EPA]
# National Institutes of Environmental Health Sciences [NIEHS]
# National Toxicology Program [NTP]
# U.S. Food and Drug Administration [FDA]
# Estrogen receptor (ER), a member of the nuclear hormone receptor plays an important role in development, metabolic homeostasis and reproduction. Two subtypes of ER, ER-alpha and ER-beta, have similar expression patterns with some uniqueness in both types. Endocrine disrupting chemicals (EDCs) and their interactions with steroid hormone receptors like ER causes disruption of normal endocrine function. Therefore, it is important to understand the effect of environmental chemicals in ER signaling pathway. For identifying ER antagonists, VM7Luc4E2 cell line was used to screen against Tox21 compound libraries.
# VM7Luc4E2 cell line (provided by Denison MS, University of California) endogenously express full-length ER-alpha and is stably transfected with a plasmid containing four estrogen responsive elements (ERE) upstream of a luciferase reporter gene. The current screening for identification of ER-alpha inhibitors against Tox21 compound libraries used lower concentration (0.1 nM) of 17beta-Estradiol as a stimulator.
# Tox21 Assay Protocol Summary:
# VM7Luc4E2 cells were cultured in phenol red free assay medium containing 10% charcoal stripped FBS for 5 days prior to the assay. The cells were dispensed at 4,000 cells/well in 4 uL of assay medium into white wall/solid-bottom 1536-well plates (Corning Life Sciences, Corning, NY) using a Multidrop Combi (ThermoFisher Scientific, Waltham, MA) dispenser. After the assay plates were incubated at 37C and 5% CO2 for 24 hr, 23 nL of compounds dissolved in DMSO, positive controls or DMSO only was transferred to the assay plates by a Pintool station (Kalypsys, San Diego, CA). The transfer of compounds was followed by the addition of 1 uL of 0.1 nM (final concentration) agonist (17beta-Estradiol)/assay medium using a Flying Reagent Dispenser (FRD, Aurora Discovery, San Diego, CA). The plates were incubated at 37C and 5% CO2 for 22 hr. For luciferase reporter gene assay, 4 uL of ONE-Glo reagent (Promega Corporation, Madison, WI) was added to each well using the FRD and after 30 min incubation at room temperature luminescence intensity was measured using ViewLux plate reader (PerkinElmer, Shelton, CT).
SMILES,Potency,"activity change, negative = inhibition"
C=CCOCC(O)CCl (stereo not given),inactive,–
CC(C)(C)c1ccc(C=O)cc1,inactive,–
NC(=O)NC(=O)Cc1ccccc1,inactive,–
O=c1[nH]c(=O)c2[nH]c(=O)[nH]c2[nH]1,–,-0.565% [at 8.39 µM]
CCC(C)(C)C1CCC(=O)CC1,inactive,–
CNC(=O)NC,inactive,–
CC(C)CCC(=O)CCC(C)C,inactive,–
CCCOC(=O)CCCCC(=O)OCCC,inactive,–
O=C1OC(=O)c2ccccc21,inactive,–
Cc1ccccc1C,inactive,–
CC(C)(CO)[C@@H](O)C(=O)NCCCO,inactive,–
CC(=O)Nc1ncc([N+](=O)[O-])s1,inactive,–
Nc1ccc(S(=O)(=O)Nc2ccccn2)cc1,inactive,–
C=CCOC(=O)c1ccc(C(=O)OCC=C)c(C(=O)OCC=C)c1,inactive,–
O=C1OC(=O)c2cc(Oc3ccc4c(c3)C(=O)OC4=O)ccc21,inactive,–
O=C(Oc1ccccc1C(=O)O)c1ccccc1O,inactive,–
Cc1cc(C)cc([N+](=O)[O-])c1,inactive,–
C[Si]1(C)N[Si](C)(C)N[Si](C)(C)N1,inactive,–
CCC(CO)CO,inactive,–
CC(C)SCc1ccco1,inactive,–

SMILES,Potency,"activity change, negative = inhibition"
Cc1ccc(C(=O)C(=O)O)cc1C,inactive,–
NCCc1ccn[nH]1,inactive,–
C=CCOc1c(Br)cc(C(C)(C)c2cc(Br)c(OCC=C)c(Br)c2)cc1Br,inactive,–
CC(C)C(=O)Nc1cccc(C(F)(F)F)c1,inactive,–
COC(/C=C(\C)CCC=C(C)C)OC,inactive,–
NC(=O)NNC(N)=O,inactive,–
CC(C)CCCCCCOC(=O)C1CCCCC1C(=O)OCCCCCCC(C)C (stereo not given),inactive,–
C=C[Si](C)(C)O[Si](C)(C)C=C,inactive,–
OC(CCN1CCCCC1)(c1ccccc1)c1ccccc1,inactive,–
O=C(COCCOCCOCC(=O)Nc1c(I)cc(I)c(C(=O)O)c1I)Nc1c(I)cc(I)c(C(=O)O)c1I,inactive,–
O=C(/C=C/c1ccccc1)NCCO,inactive,–
CCCCC(CC)CNC(=O)CC(C)OC(=O)CCC(=O)O (stereo not given),inactive,–
CN=C(NC#N)NCCSCc1csc(N=C(N)N)n1,inactive,–
CCCCCC1Nc2cc(C(F)(F)F)c(S(N)(=O)=O)cc2S(=O)(=O)N1 (stereo not given),inactive,–
Cc1cccc(C(=O)O)c1[N+](=O)[O-],inactive,–
O=C(O)c1ccc(OCCN2CCCCC2)cc1,inactive,–
O=P(O)(O)OCC(O)CO (stereo not given),inactive,–
CCN(Cc1cccc(S(=O)(=O)O)c1)c1ccccc1,inactive,–
COc1cccc2sc(N)nc12,inactive,–
Nc1ccc(S(=O)(=O)NC(=O)c2ccccc2)cc1,inactive,–
